Measurements: PubChem BioAssay (NCI)
About 83,000 compounds went through this panel and 20% of them were active in at least one assay; those are over-represented in the sample as a whole.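 Values shown are percent growth following 48 h exposure of cells in 96-well plates to a single concentration of compound; below 10 was considered active.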 Unmarked numbers belong to inactive results. The source made the active and inactive calls.

How the values were obtained:
Experiment in all cases: NCI-60 one-dose screen, 48 h (100 = growth as untreated, 0 = no growth, -100 = all killed)
Settings in all cases: 10 µM unless noted
[1] = test system: DU-145 prostate
[2] = test system: K-562 leukemia
[3] = test system: MALME-3M melanoma
[4] = test system: MDA-MB-231 breast
[5] = test system: RXF 393 renal
[6] = test system: SF-268 CNS
[7] = test system: SF-295 CNS
[8] = test system: SF-539 CNS
[9] = test system: UACC-257 melanoma
[10] = test system: M14 melanoma
[11] = test system: HCT-15 colon
[12] = test system: HT29 colon
[13] = test system: SNB-75 CNS
[14] = test system: SNB-19 CNS
[15] = test system: U251 CNS
[16] = test system: PC-3 prostate
[17] = test system: SK-MEL-5 melanoma
[18] = test system: UACC-62 melanoma
[19] = test system: SK-MEL-28 melanoma
[20] = test system: LOX IMVI melanoma

Structure (SMILES) | growth [1] | growth [2] | growth [3] | growth [4] | growth [5] | growth [6] | growth [7] | growth [8] | growth [9] | growth [10] | growth [11] | growth [12] | growth [13] | growth [14] | growth [15] | growth [16] | growth [17] | growth [18] | growth [19] | growth [20]
CCOc1ccc(N2C(=O)CCSC2=S)cc1 | 103% | 111% | 96% | 104% | 117% | 104% | 95.7% | 94.9% | 99% | 102% | 101% | 106% | 90.5% | 94.7% | 102% | 93.3% | 98.9% | 91.9% | 108% | 
COc1ccc(-c2cc(-c3ccc(Nc4nc(Nc5ccc(Cl)cc5)nc(Nc5ccc(Cl)cc5)n4)cc3)no2)cc1 | 91.3% | 69.9% | 104% | 82.1% | -8.53% (active) | 72.9% | 73% | 86.1% | 105% | 86.7% | 76.1% | 78.9% | 89.1% | 107% | 62.4% | 60.5% | 73% | 101% | 89.7% | 
CC1=C([Se]CC(OC(=O)[C@@H](CO)NC(=O)OC(C)(C)C)C(=O)NCCCCCC(=O)OCc2ccccc2)C(=O)c2ccccc2C1=O (stereo partly specified) | -54.6% (active) | -4.48% (active) | -68.1% (active) | -54.4% (active) | -99.4% (active) | -2.71% (active) | -38.4% (active) | -92.6% (active) | -94% (active) | -95% (active) | -45.8% (active) | -67.5% (active) | -99.6% (active) | -87% (active) | -85.8% (active) | -72.6% (active) | -89.9% (active) | -76% (active) | -89.1% (active) | -76.6% (active)
COc1ccc(-c2csc(NC(=O)CSc3nc(C)cc(=O)[nH]3)n2)cc1 | 106% | 104% | 110% | 91.7% | 128% | 96.4% | 99.3% | 101% | 101% | 107% | 102% | 107% | 95.9% | 89.3% | 102% | 94.9% | 96.7% | 87.7% | 106% | 96.3%
O=C(Nc1cccc(Cl)c1)Oc1c(Cl)c(Cl)c(Cl)c(Cl)c1Cl | 95.6% | 98.6% | 101% | 94.3% | 117% | 95.9% | 90% | 95.3% | 110% | 97.3% | 100% | 96.3% | 76.2% | 99.1% | 102% | 86.9% | 90.6% | 90% | 109% | 
O=C(/C=C/c1ccc([N+](=O)[O-])cc1)c1cccc(Nc2nc(Nc3ccccc3)nc(Nc3ccccc3)n2)c1 | 77.3% | 60.8% | 87.5% | 70.9% | -39.7% (active) | 85.5% | 79.7% | 74.7% | 98.7% | 74.5% | 68.6% | 68.2% | 52.4% | 93.7% | 58% | 62.1% | 62.8% | 82.7% | 88.3% | 67.9%
C(CCCSC1=NCCN1)CCSC1=NCCN1 | 109% | 116% | 104% | 103% | 104% | 106% | 108% | 101% | 98.5% | 99.3% | 102% | 95% | 91.4% | 114% | 98.2% | 64.7% | 107% | 107% | 113% | 
C=C(c1ccc(OC)c(/C=C/C(=O)c2cc(OC)c(OC)c(OC)c2)c1)c1cc(OC)c(OC)c(OC)c1 | 15.6% | 12.7% | -6.73% (active) | 30.4% | -68.5% (active) | 21.7% | 30.5% | -84.7% (active) | 2.85% (active) | 4.85% (active) | -21.6% (active) | 0.495% (active) | 49.8% | -3.73% (active) | -49.3% (active) | 31.5% | -69.3% (active) | -70% (active) | -77.3% (active) | -87.3% (active)
